Experiment in all cases: NCI-60 one-dose screen, 48 h (100 = growth as untreated, 0 = no growth, -100 = all killed)
Details in all cases: 10 µM unless noted

The test system of assay [1] is SK-MEL-2 melanoma.
The subject of assay [2] is EKVX NSCLC.
For assay [3], the system named is SN12C renal.
The test system of assay [4] is UO-31 renal.
The test system of assay [5] is TK-10 renal.
Assay [6] relates to ACHN renal.
Assay [7] relates to CAKI-1 renal.
The test system of assay [8] is CCRF-CEM leukemia.
The subject of assay [9] is MOLT-4 leukemia.
Assay [10] deals with SR leukemia.
For assay [11], the system named is RPMI-8226 leukemia.
Assay [12] relates to OVCAR-8 ovarian.
Assay [13] deals with OVCAR-5 ovarian.
In assay [14] the test system is OVCAR-4 ovarian.
The test system of assay [15] is SK-OV-3 ovarian.
The subject of assay [16] is IGROV1 ovarian.
The subject of assay [17] is OVCAR-3 ovarian.
For assay [18], the system named is HS 578T breast.
Assay [19] deals with NCI/ADR-RES ovarian.
The subject of assay [20] is A498 renal.

About 83,000 compounds went through this panel and 20% of them were active in at least one assay; those are over-represented in the sample as a whole.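 Treatment: one concentration, 48 hours, 96-well format. Scoring: percent growth, with anything below 10 considered active.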 Unmarked numbers belong to inactive results. Active and inactive are the calls of the source.

Consider `O=C(Nc1ccccc1)P(=O)(O)c1ccccc1`, for which the growth is 118% in [1]; 113% in assay [2]; 92.1% in assay [3]; 76.9% in [4]; 107% in [5]; 93.9% in [6]. Further, the growth was 117% in assay [7]; 120% in assay [8]; 95% in assay [9]; 98% in assay [10]; 111% in [11]; 92.4% in assay [12]. Moreover, the growth was 92.9% in assay [13]; 105% in assay [14]; 113% in [15]; 121% in [16]; 104% in assay [17]; 107% in [18]. In [19], the growth is 99.4%.
On to `O=C1Nc2ccc(Cl)cc2[C@@](C#CC2CC2)(C(F)(F)F)O1`, for which the growth was 95.5% in assay [1]; 112% in assay [2]; 85.8% in [3]; 116% in [4]; 106% in [5]; 88.6% in [6]. The growth in [7] is 91.4%; in [20], 106%; in [8] it was 87.4%; in [9] it was 74.1%; in assay [11], 92.2%; in assay [12], 91.3%. For the same molecule, the growth in assay [13] is 91.1%; in [14], 89.1%; in assay [15], 110%; in assay [16] it was -10.5% (active); in [17], 101%; in assay [18], 99.2%. Besides, the growth in [19] is 99.1%.
In the case of `Nc1nc(SCc2cccnc2)c2ncn(C3OC(CO)C(O)C3O)c2n1` (stereo not given), the growth in assay [1] is 109%; in [2], 101%; in assay [3] it was 89.2%; in [4] it was 72.7%; in [5], 99.5%; in assay [6], 92.2%. Besides, the growth in assay [7] is 98.6%; in assay [8], 115%; in [9], 111%; in assay [10], 118%; in assay [11], 115%; in [12] it was 97.1%. Further, the growth in assay [13] is 90.1%; in assay [14], 112%; in [15] it was 107%; in assay [16], 98.6%; in assay [17] it was 99.9%; in assay [18] it was 109%. For the same molecule, the growth in [19] was 102%.
Regarding `CCCCc1ccc(C(N)=O)nc1`, the growth in [1] was 96%; in assay [2], 100%; in assay [3], 98.7%; in assay [4] it was 88.7%; in [5], 103%; in [6], 98.8%. Also, the growth in assay [7] was 102%; in [20], -4.32% (active); in assay [8], 92%; in assay [9], 101%; in assay [11], 88.6%; in assay [12], 107%. Moreover, the growth in assay [13] is 96.2%; in assay [14], 100%; in assay [15] it was 99.5%; in assay [16], 19.4%; in assay [17] it was 107%; in assay [18], -48.3% (active). Further, the growth in assay [19] is 106%.
As for `CC(=O)Nc1cc2c3c(cccc3c1)-c1ccccc1-2`, the growth in assay [1] was 83.5%; in assay [2] it was 55.1%; in assay [3], 31.6%; in assay [4], 19.2%; in assay [5], 96.3%; in [6], 91.5%. For the same molecule, the growth in assay [7] is 33.5%; in [20] it was 58.7%; in assay [8] it was 21.4%; in assay [9], 45.8%; in assay [10], 81.6%; in assay [12], 86.1%. The growth in assay [14] was 71.5%; in assay [15], 105%; in assay [16], 59%; in assay [17], 92.8%; in assay [18], 112%; in [19], 84.5%.
In the case of `COc1ccc(C2=NN(C(N)=S)C(c3ccc4c(c3)OCO4)C2)cc1` (stereo not given), the growth is 47% in assay [1]; 29.1% in assay [2]; 31% in assay [3]; -7.08% (active) in assay [4]; 50.2% in assay [5]; 22% in assay [6]. Moreover, the growth is 6.32% (active) in assay [7]; 49.2% in assay [20]; 5.49% (active) in [8]; 13.8% in [9]; 4.75% (active) in [10]; 20.9% in [12]. The growth in [13] is 75.1%; in [15] it was 33.8%; in [17], -21.5% (active); in assay [18], -13% (active); in [19], 5.5% (active).
Consider `NS(=O)(=O)c1ccc(-n2ncc3c(SCc4ccccc4)ncnc32)cc1`, for which the growth in assay [1] is 99.8%; in [2], 107%; in assay [3], 98.8%; in assay [4], 98.5%; in assay [5], 89.4%; in assay [6], 98%. Moreover, the growth in [7] is 26.3%; in [20] it was 111%; in assay [9], 50.3%; in [11] it was 91.9%; in assay [12], 96.1%; in [13], 99.7%. The growth is 104% in assay [14]; 108% in assay [15]; 85.9% in assay [16]; 99.4% in assay [17]; 97.3% in assay [18]; 101% in assay [19].
With `O=C(O)C1CCN(S(=O)(=O)c2ccc(-c3ccccc3)cc2)CC1`, the growth in assay [1] is 5.44% (active); in assay [2] it was 103%; in assay [3], 101%; in [4], 101%; in assay [5], 133%; in assay [6], 109%. In addition, the growth is 104% in [7]; 104% in [20]; 90.1% in assay [8]; 107% in [9]; 58.7% in assay [11]; 81.4% in assay [12]. Moreover, the growth in assay [13] was 125%; in assay [14] it was 106%; in [15], 111%; in [17] it was 112%; in [18] it was 113%; in [19], 117%.
For the molecule `CCOC(=O)Nc1ccc2c3c(cccc13)-c1ccccc1-2`, the growth in [1] was 24.8%; in assay [2], 48.4%; in assay [3] it was 42.2%; in assay [4] it was 21.1%; in [5], 45.5%; in assay [6], 50.6%. Also, the growth in assay [7] was 16.5%; in assay [20], 76.2%; in assay [8], 55.4%; in [9], 36%; in assay [10], 13.6%; in assay [13], 63.6%. The growth was 48.5% in assay [14]; 62.7% in assay [15]; 20.9% in [16]; -19.8% (active) in assay [17]; 16.6% in assay [18]; 7.96% (active) in [19].

(Values after PubChem BioAssay (NCI).)
